An excerpt weighted towards active compounds, which were near 5% of everything screened.
SENP8 block-1 – human SENP8 protease inhibitors, primary screen, biochemical, fluorescence, Nedd8 protein substrate, uHTS; recombinant SENP8; 360,000 compounds, 0.64% hits; AID 602440, 2012; inhibition, % at 20 µM; in the data active = inhibition mostly above about 40%, no sharp cut-off; inactive = mostly below about 27%
SENP7 inh – SENP7 protease inhibitors, primary screen, biochemical, luminescence, uHTS; 330,000 compounds, 1.5% hits; inhibition, % at 5 µM; recombinant SENP7, Z-RLRGG-aminoluciferin luminescence, 40 min; Sentrin-specific protease 7 (Homo sapiens), Q9BQF6;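 active = inhibition above about 50% at the single test dose, limit read from the data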;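 note: plate controls were DMSO with enzyme for no effect and no enzyme buffer wells for full effect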
SENP6 block – SENP6 protease inhibitors, primary screen, biochemical, luminescence, uHTS; Sentrin-specific protease 6 (Homo sapiens), Q9GZR1; Recombinant SENP6 catalytic domain, aminoluciferin luminescence; inhibition, % at 10 µM; 330,000 compounds, 1.8% hits; AID 2599, 2010;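 active = inhibition above about 50% at the single tested dose, limit read from the data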;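 note: plate controls were DMSO wells with enzyme for no effect and DMSO wells lacking enzyme for full effect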
EBI2 antag – EBI2 receptor antagonists, beta-arrestin recruitment, primary screen, cell-based, luminescence, 7a,25-OHC stimulation, uHTS; G-protein coupled receptor 183 (Homo sapiens), P32249; 7a,25-OHC stimulated; inhibition, % at 5 µM; 360,000 compounds, 0.81% hits; AID 651636, 2012; in the data active = inhibition above about 38%;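 note: enzyme fragment complementation signal reports receptor beta-arrestin coupling in cells; 0% = agonist plus DMSO wells and 100% = wells without agonist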
Target sequence (P32249 whole entry, looked up, the tested form may be a part): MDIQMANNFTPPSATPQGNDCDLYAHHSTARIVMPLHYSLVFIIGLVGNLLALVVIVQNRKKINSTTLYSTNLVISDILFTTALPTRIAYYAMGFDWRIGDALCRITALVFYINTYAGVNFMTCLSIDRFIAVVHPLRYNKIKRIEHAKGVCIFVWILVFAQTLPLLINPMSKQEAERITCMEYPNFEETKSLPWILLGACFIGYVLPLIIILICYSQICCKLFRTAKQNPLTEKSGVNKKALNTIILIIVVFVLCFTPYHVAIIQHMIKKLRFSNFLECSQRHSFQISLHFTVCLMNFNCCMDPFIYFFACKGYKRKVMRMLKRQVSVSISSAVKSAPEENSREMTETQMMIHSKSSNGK
AHR act – AHR activators, primary screen, cell-based, luminescence, luciferase reporter, human; activation, % at 5 µM; Aryl hydrocarbon receptor (Homo sapiens), P35869; 320,000 compounds, 2.5% hits; AHR-responsive luciferase reporter cells; in the data active = activation above about 47%;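 note: 0% = vehicle wells and 100% = reference agonist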
SENP8 block-2 – SENP8 protease inhibitors, primary screen, biochemical, luminescence; purified SENP8, Z-RLRGG-aminoluciferin cleavage; inhibition, % at 10 µM; 330,000 compounds, 1.2% hits; AID 2540, 2010; in the data active = inhibition above about 50%
SENP8 confirm – SENP8 protease inhibitors, retest, confirmation, biochemical, luminescence, single concentration; Recombinant SENP8, Z-RLRGG-aminoluciferin luminescence, 60 min; inhibition, % at 12.5 µM; shares compounds with SENP7 inh; AID 488912, 2010; 6,200 compounds, 40% hits;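 active = mean inhibition across replicates above about 50%, limit read from the data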
SENP6 confirm – SENP6 protease inhibitors, confirmation, biochemical, luminescence, single concentration | inhibition, % at 12.5 µM | recombinant SENP6, Z-RLRGG-aminoluciferin luminescence | AID 488915, 2010 | shares compounds with SENP7 inh | 6,200 compounds, 58% hits
SENP7 conf – SENP7 protease inhibitors, retest, confirmation, biochemical, luminescence, single concentration. shares compounds with SENP7 inh. recombinant SENP7, Z-RLRGG-aminoluciferin luminescence, 40 min. inhibition, % at 12.5 µM. 6,200 compounds, 69% hits. AID 488917, 2010
Casp3 SENP sel – caspase-3 protease inhibitors, confirmation, selectivity assay for SENP inhibitor project, biochemical, single concentration. shares compounds with SENP7 inh. purified caspase-3, Z-DEVD-aminoluciferin luminescence, 60 min. inhibition, % at 12.5 µM. 6,200 compounds, 60% hits;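 active = mean inhibition above about 50%, limit read from the data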;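 note: plate controls were enzyme with DMSO for no effect and wells without caspase-3 for full effect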
Target sequence (P42574 28-227 limits assumed): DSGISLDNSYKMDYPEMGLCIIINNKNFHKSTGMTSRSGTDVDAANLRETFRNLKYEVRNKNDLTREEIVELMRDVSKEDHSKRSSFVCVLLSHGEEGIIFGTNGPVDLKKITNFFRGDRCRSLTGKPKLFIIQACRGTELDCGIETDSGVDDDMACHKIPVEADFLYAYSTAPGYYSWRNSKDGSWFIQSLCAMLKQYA
SENP luc ctr – interferes with luciferase luminescence in SENP counter-screen | shares compounds with SENP7 inh | inhibition, % at 12.5 µM | Pre-incubated SENP8/Z-RLRGG-aminoluciferin, luciferase luminescence interference | 6,200 compounds, 39% hits;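 active = mean inhibition above about 50% when retested at one dose, limit read from the data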;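 note: plate controls were DMSO wells with completed reaction for no effect and substrate without enzyme for full effect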
An asterisk follows results filed as active.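 Rule for the calls, unless noted: active = mean inhibition above about 50% in the one-dose retest (limit read from the data); inactive = the rest.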

Screening O=C1C(c2ccncc2)=C(O)c2ccccc21 returned SENP8 block-1 27, SENP7 inh 72*, SENP6 block 85*, EBI2 antag 2, AHR act -1, SENP8 block-2 73*, SENP8 confirm 84*, SENP6 confirm 83*, SENP7 conf 96*, Casp3 SENP sel 91* and SENP luc ctr 67*.
For Cc1ccc2c(c1)N(Cc1ccccc1)C(=O)C(C)S2 (configuration not stated) the results were SENP8 block-1 16 and EBI2 antag 3.
CC(C)(C)Nc1nc2cc([N+](=O)[O-])ccc2o1 was read as SENP8 block-1 16, SENP7 inh -2, SENP6 block 6, EBI2 antag -4, AHR act -1 and SENP8 block-2 -2.
Screening Cc1ccc(OCC(=O)Nc2cccc(C)n2)c(C)c1 returned SENP8 block-1 0, SENP7 inh 65*, SENP6 block 74*, EBI2 antag -5, AHR act 18, SENP8 block-2 45, SENP8 confirm 30, SENP6 confirm 67*, SENP7 conf 90*, Casp3 SENP sel 69* and SENP luc ctr 22.
Screening O=C(O)c1ccc(N=Nc2c(-c3ccccc3)[nH]oc2=O)cc1 returned SENP8 block-1 22, SENP7 inh 39, SENP6 block 33, EBI2 antag 2, AHR act 1, SENP8 block-2 59*, SENP8 confirm -8, SENP6 confirm -6, SENP7 conf 19, Casp3 SENP sel 7 and SENP luc ctr 1.
`O=C(NCCOc1ccccc1)c1ccc2c(c1)OCO2` gave SENP8 block-1 4, SENP7 inh -2, SENP6 block 69*, EBI2 antag -3, AHR act -3, SENP8 block-2 50, SENP8 confirm 50*, SENP6 confirm 48, SENP7 conf 85*, Casp3 SENP sel 80* and SENP luc ctr 69*.
For Oc1ccccc1/C=C/c1noc(-c2ccccc2O)n1 the results were SENP8 block-1 -122, SENP7 inh 52*, SENP6 block -6, EBI2 antag 2, AHR act 66*, SENP8 block-2 3, SENP8 confirm -5, SENP6 confirm 1, SENP7 conf 79*, Casp3 SENP sel 38 and SENP luc ctr 5.
`O=C(Nc1nnc(CCc2ccccc2)s1)c1ccc(F)cc1` gave SENP8 block-1 -57, SENP7 inh 6, SENP6 block 9, EBI2 antag -1, AHR act 9 and SENP8 block-2 -6.
`Cc1cccc(NC(=S)c2nc3ccccc3s2)c1` gave SENP8 block-1 26, SENP7 inh 90*, SENP6 block 65*, EBI2 antag -2, AHR act 76*, SENP8 block-2 84*, SENP8 confirm 62*, SENP6 confirm 83*, SENP7 conf 90*, Casp3 SENP sel 74* and SENP luc ctr 26.
Screening CC(C)CNc1ncnc2[nH]ncc12 returned SENP8 block-1 21 and EBI2 antag -1.
Screening COC(=O)c1ccc(-c2nc3ccc(C)cc3o2)cc1 returned SENP8 block-1 -293, SENP7 inh 70*, SENP6 block -19, EBI2 antag -3, AHR act 4, SENP8 block-2 25, SENP8 confirm 31, SENP6 confirm 31, SENP7 conf 36, Casp3 SENP sel 48 and SENP luc ctr 16.
`COc1cccc(NC(=O)CCC(=O)Nc2cccc(OC)c2)c1` gave SENP8 block-1 28, SENP7 inh 2, SENP6 block 13, EBI2 antag -9, AHR act 15 and SENP8 block-2 4.
Cc1ccc(C(=O)c2sc3nsc(C)c3c2N)cc1 was read as SENP8 block-1 16, SENP7 inh 53*, SENP6 block 57*, EBI2 antag 2, AHR act 64*, SENP8 block-2 27, SENP8 confirm 12, SENP6 confirm 27, SENP7 conf 60*, Casp3 SENP sel 41 and SENP luc ctr 11.
`Nc1cccc2cc(-c3ccccc3)oc12` gave SENP8 block-1 -497, SENP7 inh 48, SENP6 block 55*, EBI2 antag 5, AHR act 20, SENP8 block-2 36, SENP8 confirm 34, SENP6 confirm 35, SENP7 conf 72*, Casp3 SENP sel 32 and SENP luc ctr 53*.
CN(C)S(=O)(=O)c1ccc(C(=O)N2CCN(S(=O)(=O)c3ccc4c(c3)OCCO4)CC2)cc1 was read as SENP8 block-1 19 and EBI2 antag -6.
`COc1ccc(C(=O)Nc2cccc(OC)c2)cc1` gave SENP8 block-1 5, SENP7 inh 92*, SENP6 block 86*, EBI2 antag 11, AHR act 12, SENP8 block-2 79*, SENP8 confirm 2, SENP6 confirm 92*, SENP7 conf 101*, Casp3 SENP sel 96* and SENP luc ctr 91*.
`COc1cc(OC)cc(-c2cc3ncccc3cn2)c1` gave SENP8 block-1 -14, SENP7 inh 53*, SENP6 block 43, EBI2 antag -7, AHR act 22, SENP8 block-2 29, SENP8 confirm 19, SENP6 confirm 22, SENP7 conf 68*, Casp3 SENP sel 66* and SENP luc ctr 51*.
